High-throughput results as filed in PubChem BioAssay.
In the library only some 2.2% were active in any assay of this set; here they are far more common.
Ba/F3 V617F tox = lowers viability of Ba/F3 cells expressing EpoR and JAK2V617F | ATP luminescence | inhibition, % at 5.6 µM | 1.1% of 220,000 active;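 active means inhibition above the campaign mean plus 3 SD over all tested compounds, cut at about 24% in these data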;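 further: cytokine-independent growth of Ba/F3 cells driven by EpoR plus mutant JAK2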
IEC-6 tox = counter-screen for KLF5 inhibitors: cytotoxicity in IEC-6 cells | IEC-6 cytotoxicity, luminescence viability | inhibition, % at 5 µM | 0.78% of 290,000 active; in the data active means inhibition above about 22%
BaF3 parental = reduces parental Ba/F3 cell viability, JAK2V617F counter-screen; CellTiter-Glo ATP luminescence; inhibition, % at 5.6 µM; 1.1% of 220,000 active; AID 1486;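 active means inhibition above a per-campaign cutoff, the mean inhibition of all tested compounds plus 3 SD, cut at about 27% in these data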
aSyn UTR inh = 5' untranslated region of α-synuclein, MLPCN primary screen; 0.82% of 300,000 active; AID 1813; alpha-synuclein 5'UTR reporter, inhibitor activity; inhibition, % (tested at 7.5 µM); in the data active means inhibition above about 60%; inconclusive means no clear call, values can overlap the other calls;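 further: H4 neuroglioblastoma cells stably carrying SNCA 5'UTR luciferase fusion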
APP transl inh = APP translation inhibition; AID 1285; 0.82% of 190,000 active; inhibition, % at 2 µM; SH-SY5Y APP 5'UTR-luciferase reporter, luminescence;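 active means inhibition above a set limit, derived from the sample mean plus 3 SD, cut at about 45% in these data; inconclusive means one replicate passes the limit while the other fails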
KLF5 inhibitor = suppresses KLF5 promoter-driven expression; DLD-1 KLF5 promoter-luciferase reporter, luminescence; inhibition, % at 5 µM; 0.23% of 290,000 active; AID 1700;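 active means inhibition above a per-plate limit of that plate's mean compound inhibition plus 3 SD, cut at about 60% in these data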;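 further: higher means less KLF5 promoter-driven luciferase light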
Large screens that a line does not name were inactive.

COc1ccc(S(=O)(=O)N2CCCOC2CNC(=O)C(=O)NCc2ccccn2)cc1 (configuration not stated)	none (no result: Ba/F3 V617F tox, BaF3 parental, APP transl inh)
CN=c1scc(-c2ccccc2F)n1/N=C(\C)c1cccnc1	BaF3 parental 38.3
COc1ccc(-c2cc(CCCC(=O)NCCc3ccccc3)no2)cc1	none (no result: APP transl inh)
COc1ccc(/C=N/NC(=O)c2[nH]c3ccc(Br)cc3c2-c2ccccc2)c(C(=O)O)c1OC	none (no result: APP transl inh)
Nc1ccc2oc(-c3cc(Br)ccc3Cl)nc2c1	Ba/F3 V617F tox 33, BaF3 parental 38, APP transl inh 46
Cc1ccc(Cn2ccsc2=NC(=O)COC(=O)c2ccc(NC(=O)CC#N)cc2)cc1	none (no result: Ba/F3 V617F tox, IEC-6 tox, BaF3 parental, APP transl inh, KLF5 inhibitor)
O=C(CCN1C(=O)COc2ccccc21)N1CCN(c2ccccn2)CC1	BaF3 parental 88
CCCCCCCCCCCCCCCC[n+]1ccc(/C=N/O)cc1	Ba/F3 V617F tox 98.1, BaF3 parental 63.5 (no result: aSyn UTR inh)
Cc1csc(NC(=O)c2cn3ccccc3n2)n1	aSyn UTR inh 82
CCOc1ccc(C(=O)CC(NCc2cccs2)C(=O)O)cc1 (configuration not stated)	none
Cc1ccc(OCCSc2ncnc3nc[nH]c23)cc1	none
CCc1nc2ccccc2c2nc3ccccc3n12	none
COc1cc(/C=C/c2nnc3c4ccccc4ncn23)cc(OC)c1OC	Ba/F3 V617F tox 27.7, BaF3 parental 43.0
COc1cc(CNn2cnnc2)ccc1OCC(=O)NC1CCCCC1	APP transl inh 64
O=C1NCCCC1C(=O)N1CCN(C(c2ccccc2)c2ccccc2)CC1 (configuration not stated)	APP transl inh 50.1
O=C1NC(=S)N/C1=C/c1ccc2ccccc2c1	none (no result: Ba/F3 V617F tox, BaF3 parental, APP transl inh)
c1ccc(C[n+]2ccc3ccccc3c2)cc1	none (no result: Ba/F3 V617F tox, IEC-6 tox, BaF3 parental, APP transl inh, KLF5 inhibitor)
CCOC(=O)c1sc(NC(=O)c2cccc(S(=O)(=O)N3c4ccccc4CC3C)c2)cc1C (configuration not stated)	aSyn UTR inh 79.5
Cc1ccc(-c2nnc(SCC(=O)N/N=C/c3ccc(C(=O)O)cc3)n2C2CCCCC2)cc1	none (no result: Ba/F3 V617F tox, BaF3 parental, APP transl inh)
O=[N+]([O-])c1cc2cccnc2c2ncccc12	none (no result: APP transl inh)
O=C(N1CCOCC1)N1CCN(C(=O)N2CCOCC2)CC1	none (no result: aSyn UTR inh)
O=C(Nc1nccs1)[C@@H]1CCCN1C(=O)c1cccs1	BaF3 parental 104
CCOC(=O)c1ccc(NS(=O)(=O)c2c(C)[nH]c(C)c2C(=O)N2CCCCC2)cc1	none (no result: Ba/F3 V617F tox, BaF3 parental, APP transl inh)
COC(=O)c1cn(NC(=O)C2CCC(C)CC2)c(=O)c2ccccc12 (configuration not stated)	none
COC(=O)Cc1n[nH]c(=S)[nH]c1=O	APP transl inh 50
COc1ccc(/C=N/NC(N)=S)cc1	none (no result: APP transl inh)
CCn1c(=O)cc(OCC(=O)N2CCN(c3ccc(F)cc3)CC2)c2ccccc21	none
CCCN1CCC(=NNc2ccc(S(=O)(=O)N(CC)CC)cc2[N+](=O)[O-])CC1	aSyn UTR inh 79, APP transl inh 53
Cc1cccc(-c2noc(CCCC(=O)NC3CCCCC3)n2)c1	none (no result: Ba/F3 V617F tox, BaF3 parental, APP transl inh)
Cc1cc(C(=O)CSc2nc3ccccc3c(=O)[nH]2)c(C)n1CC1CCCO1 (configuration not stated)	Ba/F3 V617F tox 35, BaF3 parental 40
CC(=O)OC(COC1C[C@@H]2CC[C@@]1(C)C2(C)C)C[N+]1(C)CCCCC1 (some centres not stated)	BaF3 parental 39 (no result: APP transl inh)
CCCCNC(=O)NC1(C(F)(F)F)Oc2ccccc2O1	none
CC(Oc1cccc(Cl)c1)C(=O)Nc1nc(-c2ccccn2)cs1 (configuration not stated)	aSyn UTR inh 64 (no result: Ba/F3 V617F tox, IEC-6 tox, BaF3 parental, APP transl inh, KLF5 inhibitor)
Cc1ccc(S(=O)(=O)N2CCCC2)s1	none (no result: Ba/F3 V617F tox, BaF3 parental, APP transl inh)
CCOC(=O)CS(=O)(=O)c1nc(-c2ccccc2)cc(C(F)(F)F)n1	Ba/F3 V617F tox 78.6, IEC-6 tox 27.8, APP transl inh 56.9
CCC(CC)N1CCN(S(=O)(=O)c2ccc(OC)cc2)CC1	none (no result: Ba/F3 V617F tox, BaF3 parental, APP transl inh)
CC[C@@]1(O)C(=O)OCc2c1cc1n(c2=O)Cc2cc3c(N)cccc3nc2-1	aSyn UTR inh 103 (no result: Ba/F3 V617F tox, IEC-6 tox, BaF3 parental, APP transl inh, KLF5 inhibitor)
O=C(O)CC1S/C(=N/N=C/c2ccc([N+](=O)[O-])cc2)N(c2ccc(O)cc2)C1=O (configuration not stated)	BaF3 parental 80
O=C(NCc1ccccn1)c1cc(-c2ccc(-c3ccccc3)cc2)nc2ccccc12	Ba/F3 V617F tox 34, BaF3 parental 36
CCOc1ccc(CN(C)C(=O)[C@H](C)NC(=O)c2ccco2)cc1OC	none (no result: Ba/F3 V617F tox, BaF3 parental, APP transl inh)
O=c1cc(Nc2ccc3c(c2)OCCO3)[nH]c(=O)n1C1CCCCC1	APP transl inh 82.6
CC1=C(C(=O)OCc2ccccc2)C(c2ccccc2[N+](=O)[O-])NC(=O)N1C (configuration not stated)	none (no result: Ba/F3 V617F tox, BaF3 parental, APP transl inh)
Cc1ccc(C2(c3ccc(C)cc3)CC2C(=O)Nc2ccc([N+](=O)[O-])cc2O)cc1 (configuration not stated)	aSyn UTR inh 67
CCCOC(=O)C[N+](C)(C)CCOC1CC2CCC1(C)C2(C)C (configuration not stated)	Ba/F3 V617F tox 30, BaF3 parental 46 (no result: APP transl inh)
Cc1cnc(NC(=O)c2ccc(OCC3CCCO3)cc2)s1 (configuration not stated)	aSyn UTR inh 79.1
C/C(CC(=O)Nc1ccc(C)c(Cl)c1)=N\NC(=O)c1ccccn1	none (no result: Ba/F3 V617F tox, BaF3 parental, APP transl inh)
Cc1ccc2[nH]c3c(N4CCN(Cc5ccccc5)CC4)ncnc3c2c1	none
COC(=O)c1cccc(Cn2nnc3ccccc3c2=O)c1	none
O=C(NCCCNC(=O)c1ccc(-c2cc(Cl)ccc2Cl)o1)c1cnccn1	none (no result: Ba/F3 V617F tox, BaF3 parental, APP transl inh)
O=C(CC(C(=O)O)c1ccc(Cl)cc1)c1ccc(Br)cc1 (configuration not stated)	none (no result: Ba/F3 V617F tox, BaF3 parental, APP transl inh)
CCc1nnc(NC(=O)c2ccc(S(=O)(=O)N(C)Cc3ccccc3)cc2)o1	aSyn UTR inh 63 (no result: Ba/F3 V617F tox, BaF3 parental, APP transl inh)
CCOC(=O)c1cc(C#N)c(N2CCN(C(=O)c3cccc(C(F)(F)F)c3)CC2)nc1C(F)(F)F	none (no result: aSyn UTR inh, APP transl inh)
CCN(CC)c1ccc(NC2=C(Cl)C(=O)c3ccccc3C2=O)cc1	APP transl inh 96 (no result: aSyn UTR inh)
COc1ccc(NS(=O)(=O)c2ccc(N3CCOCC3)c(NC(=O)c3ccc(OC)cc3)c2)cc1	Ba/F3 V617F tox 41, BaF3 parental 42
CN1CCN(/N=C/c2ccc(N(C)c3ccccc3)cc2)CC1	none
CN(C)c1ccc(-c2n(C)c3ccccc3[n+]2C)cc1	Ba/F3 V617F tox 91.2, BaF3 parental 71.0 (no result: APP transl inh)
CN(C)c1ccc(-c2nnc(-c3cccs3)o2)cc1	aSyn UTR inh 82
CN(C)S(=O)(=O)c1ccc(NC(=O)N2CCN(c3cccc(C(F)(F)F)c3)CC2)cc1	none
CCCCOC(=O)Cn1c(=O)c2c(nc(Br)n2Cc2ccccc2)n(C)c1=O	BaF3 parental 66
COCCNC(=O)NC1(C(F)(F)F)Oc2ccc(Cl)cc2O1 (configuration not stated)	Ba/F3 V617F tox 46, BaF3 parental 39
COc1cccc(OC)c1C(=O)Nc1ccccc1C(=O)N1CCCCCC1	none (no result: Ba/F3 V617F tox, BaF3 parental, APP transl inh)
CC(=O)O[C@H]1C(=O)[C@]2(C)[C@H]([C@H](OC(=O)c3ccccc3)[C@]3(O)C[C@H](OC(=O)[C@H](O)[C@@H](NC(=O)c4ccccc4)c4ccccc4)C(C)=C1C3(C)C)[C@]1(OC(C)=O)CO[C@@H]1C[C@@H]2O	aSyn UTR inh 95 (no result: Ba/F3 V617F tox, IEC-6 tox, BaF3 parental, APP transl inh, KLF5 inhibitor)
C=CCN(C(=O)CNS(=O)(=O)c1ccccc1)C(C(=O)NCCOC)c1cccnc1 (configuration not stated)	none (no result: Ba/F3 V617F tox, BaF3 parental, APP transl inh)
